Measured values published in PubChem BioAssay (NCATS).
“And” between values parts separate entries of the source, which are not always exact repeats. Equal entries are not always repeated. Records with an inconclusive call do not appear. The source made the active and inactive calls. Calls follow the shape of the dose curve; as a rule, active = well fitted curve in the direction sought with a large enough effect; inconclusive = small, poorly fitted or top-dose-only effect, or another doubt; inactive = no such curve, though single readings can be large; an effect the other way counts as inactive or inconclusive.

Assays:
[1] = molecular target: Tyrosine-protein phosphatase non-receptor type substrate 1 (Homo sapiens) + Leukocyte surface antigen CD47 (Homo sapiens) (UniProt P78324+Q08722); test: CD47-SIRPalpha protein protein interaction - Alpha assay qHTS validation (AID 1347059);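 also: bead proximity luminescence from CD47 binding SIRPalpha after compound preincubation with SIRPalpha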
Chain of Tyrosine-protein phosphatase non-receptor type substrate 1 (Homo sapiens) + Leukocyte surface antigen CD47 (Homo sapiens) (P78324 whole entry, looked up): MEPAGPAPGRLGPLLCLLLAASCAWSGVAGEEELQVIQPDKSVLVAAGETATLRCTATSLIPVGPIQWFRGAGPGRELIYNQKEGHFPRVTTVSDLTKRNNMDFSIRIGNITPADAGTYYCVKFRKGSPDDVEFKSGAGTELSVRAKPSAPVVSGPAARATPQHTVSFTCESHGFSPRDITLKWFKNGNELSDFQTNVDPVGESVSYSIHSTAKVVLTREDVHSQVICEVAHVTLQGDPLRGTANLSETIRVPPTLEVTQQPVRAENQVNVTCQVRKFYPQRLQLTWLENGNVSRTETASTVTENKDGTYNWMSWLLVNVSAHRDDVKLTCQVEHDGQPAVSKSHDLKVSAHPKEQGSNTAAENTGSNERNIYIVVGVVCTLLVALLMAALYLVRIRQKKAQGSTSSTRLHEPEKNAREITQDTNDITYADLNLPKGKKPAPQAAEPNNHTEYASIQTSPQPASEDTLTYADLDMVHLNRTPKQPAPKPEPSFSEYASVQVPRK
Chain of Tyrosine-protein phosphatase non-receptor type substrate 1 (Homo sapiens) + Leukocyte surface antigen CD47 (Homo sapiens) (Q08722 whole entry, looked up): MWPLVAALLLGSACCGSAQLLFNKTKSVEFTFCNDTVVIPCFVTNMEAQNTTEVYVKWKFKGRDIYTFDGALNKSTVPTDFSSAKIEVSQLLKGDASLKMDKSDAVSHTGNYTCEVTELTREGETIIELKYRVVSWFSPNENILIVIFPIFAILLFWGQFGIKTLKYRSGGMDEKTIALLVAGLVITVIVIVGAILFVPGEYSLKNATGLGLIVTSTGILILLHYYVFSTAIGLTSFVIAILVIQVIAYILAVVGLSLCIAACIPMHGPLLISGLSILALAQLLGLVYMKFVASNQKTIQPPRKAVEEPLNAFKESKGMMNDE
How it was run: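 SIRPalpha-biotin 25 nM + cpd, 30 min RT, dark; add CD47-His 12.5 nM, 30 min; add Ni-NTA/SAV beads 10 ug/mL, 30 min; AlphaScreen. Buffer PBS pH 7.4 + 0.05% IGEPAL CA-630. Non-biotinylated SIRPalpha as control inhibitor.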

[2] = molecular target: Parathyroid hormone/parathyroid hormone-related peptide receptor (Homo sapiens) (UniProt Q03431); test: qHTS for PTHR1 Agonists: Optimization Screen against the NCGC LOPAC library (AID 1347079);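 also: GloSensor cAMP luminescence in HEK-293 GP2 cells expressing human PTHR1 with IBMX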
Chain of Parathyroid hormone/parathyroid hormone-related peptide receptor (Homo sapiens) (Q03431 whole entry, looked up): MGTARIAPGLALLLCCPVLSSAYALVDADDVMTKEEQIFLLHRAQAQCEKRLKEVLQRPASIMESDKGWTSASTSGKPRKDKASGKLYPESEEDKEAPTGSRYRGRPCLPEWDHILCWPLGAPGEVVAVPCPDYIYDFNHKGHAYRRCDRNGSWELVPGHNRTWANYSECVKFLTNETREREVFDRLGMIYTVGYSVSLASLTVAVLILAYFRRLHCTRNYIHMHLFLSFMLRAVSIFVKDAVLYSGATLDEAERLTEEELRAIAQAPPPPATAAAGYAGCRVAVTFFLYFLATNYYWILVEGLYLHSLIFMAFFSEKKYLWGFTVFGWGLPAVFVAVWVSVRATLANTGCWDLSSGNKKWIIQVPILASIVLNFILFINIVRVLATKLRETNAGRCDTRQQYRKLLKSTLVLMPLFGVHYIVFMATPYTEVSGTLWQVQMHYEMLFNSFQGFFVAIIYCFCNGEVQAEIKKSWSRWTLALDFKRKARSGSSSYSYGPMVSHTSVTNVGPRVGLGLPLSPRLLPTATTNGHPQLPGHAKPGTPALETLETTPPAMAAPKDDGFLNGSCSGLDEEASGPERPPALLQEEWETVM
How it was run: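 HEK-293 GP2 cells, PTHR1 + GloSensor cAMP; 3000 cells/well, o/n. Luciferin + IBMX 0.5mM each (stock), 1 hr 37C. Cpd titration, 1 hr 37C. Lum after 15 min RT. Ctrl M-PTH(1-15) top 10uM.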

[3] = qHTS of pediatric cancer cell lines to identify multiple opportunities for drug repurposing: Primary screen for TC32 cells (AID 1347089); also: nearly all actives have a fitted effect of over 60% in size; also: potency is read from the fitted curve at half-maximal effect
How it was run: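 In the primary qHTS, MIPE compounds were tested at 11 concentrations (0.78 nM to 46 µM) and NPC compounds at 8 (0.59 nM to 46 µM) on TC32 cells for 48 h. CellTiter-Glo luminescence gave viability.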

[4] = qHTS of pediatric cancer cell lines to identify multiple opportunities for drug repurposing: Primary screen for DAOY cells (AID 1347090); also: nearly all actives have a fitted effect of over 55% in size; also: potency is read from the fitted curve at half-maximal effect
How it was run: (§1)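 Viability measured as metabolically active cells via CellTiter-Glo luminescence following 48 hours of compound exposure, 11-point dilutions in confirmatory testing. 500-1,000 cells/well plated 5 hours before dosing; controls were DMSO and 2.3 µM bortezomib.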

[5] = qHTS of pediatric cancer cell lines to identify multiple opportunities for drug repurposing: Primary screen for SJ-GBM2 cells (AID 1347091); also: potency is read from the fitted curve at half-maximal effect
How it was run: as §1

[6] = qHTS of pediatric cancer cell lines to identify multiple opportunities for drug repurposing: Primary screen for A673 cells (AID 1347092); also: nearly all actives have a fitted effect of over 45% in size; also: potency is read from the fitted curve at half-maximal effect
How it was run: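 48 h compound exposure, A673, 500-1,000 cells/well, 37 degrees C/5% CO2. MIPE: 11-point, 0.78 nM-46 µM; NPC: 8-point, 0.59 nM-46 µM (final). Readout CellTiter-Glo luminescence after 15 min RT.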

[7] = qHTS of pediatric cancer cell lines to identify multiple opportunities for drug repurposing: Primary screen for SK-N-MC cells (AID 1347093); also: potency is read from the fitted curve at half-maximal effect
How it was run: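 Metabolically active cells were quantified by ATP-dependent luminescence (CellTiter-Glo, 15 min at room temperature) following 48 h treatment. Cells had been plated at 500-1,000 per well and settled for 5 h beforehand.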

[8] = qHTS of pediatric cancer cell lines to identify multiple opportunities for drug repurposing: Primary screen for BT-37 cells (AID 1347094); also: potency is read from the fitted curve at half-maximal effect
How it was run: (§2)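 Viability was measured as metabolically active cells after 48 hours of treatment, read by CellTiter-Glo luminescence. Compounds were tested at multiple final concentrations, giving concentration-response curves.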

[9] = qHTS of pediatric cancer cell lines to identify multiple opportunities for drug repurposing: Primary screen for NB-EBc1 cells (AID 1347095); also: potency is read from the fitted curve at half-maximal effect
How it was run: as §2

[10] = qHTS of pediatric cancer cell lines to identify multiple opportunities for drug repurposing: Primary screen for U-2 OS cells (AID 1347096); also: nearly all actives have a fitted effect of over 50% in size; also: potency is read from the fitted curve at half-maximal effect
How it was run: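 Viability after 48 h compound treatment at 37C, 500-1,000 cells/well, read as ATP luminescence with CellTiter-Glo. Primary screens used 11-point (MIPE, 0.78 nM-46 µM) or 8-point (NPC, 0.59 nM-46 µM) final concentrations; follow-up screens used 11-point dilutions.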

Measured: Potency

CCOC(=O)c1ncn2c1CN(C)C(=O)c1cc(F)ccc1-2
inactive: all assays above

CC(C)NCC(O)COc1ccc(CCOCC2CC2)cc1 (stereo not drawn)
inactive: all assays above

NCCCCCC(=O)O
inactive: all assays above

NC(=O)OCC(COC(N)=O)c1ccccc1
inactive: all assays above

O=C(C1CCCCC1)N1CC(=O)N2CCc3ccccc3C2C1 (stereo not drawn)
inactive: all assays above

CCC1(C)CC(=O)NC1=O (stereo not drawn)
inactive: all assays above

CCN1CCCC1CNC(=O)c1cc(S(=O)(=O)CC)c(N)cc1OC (stereo not drawn)
inactive: all assays above

COc1nc(C)nc(Cl)c1NC1=NCCN1
inactive: all assays above

O=C1N(c2ccccc2)c2ccccc2C1(Cc1ccncc1)Cc1ccncc1
inactive: all assays above

Nc1ccn([C@H]2CC[C@@H](CO)O2)c(=O)n1
active: [7] 18.7 µM and 21.1 µM
inactive: all other assays above

COc1cc2nc(N(C)CCCNC(=O)C3CCCO3)nc(N)c2cc1OC (stereo not drawn)
inactive: all assays above

COc1ccc(C2CNC(=O)C2)cc1OC1CCCC1 (stereo not drawn)
inactive: all assays above

CCCCc1oc2ccccc2c1C(=O)c1cc(I)c(OCCN(CC)CC)c(I)c1
active: [4] 5.9 µM | [5] 8.33 µM | [6] 4.69 µM and 26.6 µM | [7] 1.18 µM and 13.3 µM | [8] 30.9 µM | [9] 8.33 µM | [10] 7.43 µM
inactive: [1] | [2] | [3]

Cn1cnc2c1c(=O)[nH]c(=O)n2C
inactive: [1] | [2] | [3] | [4]

Cc1ccc(C(=O)Nc2ccc(S(=O)(=O)O)c3cc(S(=O)(=O)O)cc(S(=O)(=O)O)c23)cc1NC(=O)c1cccc(NC(=O)Nc2cccc(C(=O)Nc3cc(C(=O)Nc4ccc(S(=O)(=O)O)c5cc(S(=O)(=O)O)cc(S(=O)(=O)O)c45)ccc3C)c2)c1
inactive: all assays above

CN(Cc1cnc2nc(N)nc(N)c2n1)c1ccc(C(=O)N[C@@H](CCC(=O)O)C(=O)O)cc1
active: [3] 0.0066 µM | [4] 0.0266 µM | [5] 47.3 nM and 41.8 nM | [6] 4.2 nM and 59 nM | [7] 3 nM | [8] 9.8 nM and 48.5 nM | [9] 106 nM and 187 nM
inactive: [1] | [2] | [10]

CCOC(=O)C(C)(C)Oc1ccc(Cl)cc1
not listed: [9]
inactive: all other assays above

CN1CCN(C2=Nc3cc(Cl)ccc3Nc3ccccc32)CC1
inactive: all assays above

NS(=O)(=O)c1cc2c(cc1Cl)NCNS2(=O)=O
inactive: all assays above

CCc1cccc2c3c([nH]c12)C(CC)(CC(=O)O)OCC3 (stereo not drawn)
inactive: all assays above
